Measurements reported in PubChem BioAssay AID504447 (The Scripps Research Institute Molecular Screening Center, 2011).
Potency and affinity values are given separately. Active and inactive are the calls of the source. The rule behind the calls is not given here.

target: Peroxisome proliferator-activated receptor gamma (Homo sapiens) (UniProt P37231); assay: PPARg partial agonists, dose response, cell-based, luminescence, assay provider (AID 504447); conditions: cell-based PPARg reporter, luciferase luminescence, partial agonism; series mostly up to 5 µM; fold change activation: at the top concentration
Sequence (P37231 whole entry, looked up): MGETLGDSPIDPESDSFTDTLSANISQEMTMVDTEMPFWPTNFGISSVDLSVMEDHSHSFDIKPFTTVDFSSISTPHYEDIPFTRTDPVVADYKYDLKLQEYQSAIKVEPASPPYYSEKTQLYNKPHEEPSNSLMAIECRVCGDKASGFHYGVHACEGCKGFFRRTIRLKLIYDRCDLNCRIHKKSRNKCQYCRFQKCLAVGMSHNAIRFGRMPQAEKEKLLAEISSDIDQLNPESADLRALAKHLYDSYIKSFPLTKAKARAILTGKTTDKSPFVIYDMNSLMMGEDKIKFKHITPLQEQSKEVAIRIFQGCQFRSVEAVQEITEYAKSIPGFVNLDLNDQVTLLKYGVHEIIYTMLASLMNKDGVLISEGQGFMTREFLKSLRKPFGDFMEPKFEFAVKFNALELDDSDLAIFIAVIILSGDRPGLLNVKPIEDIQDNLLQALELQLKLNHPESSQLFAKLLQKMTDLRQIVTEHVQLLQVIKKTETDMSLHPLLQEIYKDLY

Fold change activation, inactive:
O=C(CSc1nnc(Cc2cc(=O)[nH]c(=O)[nH]2)n1-c1ccc(Cl)cc1)N1CCc2ccccc21 1.03 fold, O=C(c1cccc(N2C(=O)C3C4C=CC(C4)C3C2=O)c1)N1CCN(c2ccccc2Cl)CC1 (stereo not drawn) 0.9 fold, O=C1C(=O)N(CCCn2ccnc2)C(c2ccc(Cl)cc2)/C1=C(\O)c1ccc2c(c1)OCCO2 (stereo not drawn) 1.01 fold, Cc1ccc2nc(N3C(=O)C(O)=C(C(=O)c4ccco4)C3c3cccc(O)c3)sc2c1 (stereo not drawn) 1.17 fold, Cc1cccc(NC(=O)CN2C(=O)/C(=C3\SC(=S)N(CC4CCCO4)C3=O)c3ccccc32)c1 (stereo not drawn) 1.07 fold, Cc1ccc2[nH]c(=O)c(CN(Cc3cccs3)Cc3nnnn3CC3CCCO3)cc2c1 (stereo not drawn) 1.02 fold, COc1ccc(O)c(C(=O)c2cc(C#N)c(=O)n(-c3ccc(Cl)cc3)c2)c1 1.07 fold, Cc1ccc(-c2nnc(Nc3ccc(O)cc3)c3ccccc23)cc1S(=O)(=O)NCCO 1.09 fold, O=C(O)CCN1C(=O)/C(=C/c2ccc(C(F)(F)F)cc2C(F)(F)F)SC1=S 0.98 fold, CCOc1cccc(/C(O)=C2/C(=O)C(=O)N(CCN3CCOCC3)C2c2ccncc2)c1 (stereo not drawn) 1.06 fold, O=C(O)CCN1C(=O)/C(=C/c2ccccc2)SC1=S 0.99 fold, CCOc1cc(N2CCOCC2)c(OCC)cc1NC(=O)c1ccc2ccccc2n1 1.26 fold, Cc1cc(N2C(=O)C(O)=C(C(=O)c3cccs3)C2c2cccc(Br)c2)no1 (stereo not drawn) 1.07 fold, COc1ccc(S(=O)(=O)N2CCCCC2)cc1NC(=O)C1CSC2(C)CCC(=O)N12 (stereo not drawn) 1.1 fold, COc1cc(/C=C(\NC(=O)c2ccccc2)C(=O)NC(C(=O)O)c2ccccc2)cc(OC)c1OC (stereo not drawn) 0.9 fold, S=C(NCCc1ccccc1)N1CCn2cccc2C1c1ccncc1 (stereo not drawn) 1.14 fold, O=C(CNC(=O)c1nc[nH]c1C(=O)N1CCc2ccccc2C1)OCc1ccccc1 1.01 fold, CCOc1cccc(/C(O)=C2/C(=O)C(=O)N(Cc3ccco3)C2c2ccncc2)c1 (stereo not drawn) 0.91 fold, Cc1c(-n2cc(C(=O)c3cc(F)ccc3O)cc(C#N)c2=O)c(=O)n(-c2ccccc2)n1C 1.05 fold, CC(Oc1ccc2c(c1)oc(=O)c1ccccc12)C(=O)NC(Cc1c[nH]c2ccc(O)cc12)C(=O)O (stereo not drawn) 0.99 fold, CCOc1ccc(CN2CCN(Cc3cccc4nonc34)CC2CCO)cc1 (stereo not drawn) 1.03 fold, O=C1CC(N2CCN(Cc3ccc4c(c3)OCO4)CC2)C(=O)N1Cc1ccc(N2CCCC2=O)cc1 (stereo not drawn) 1.06 fold, COc1cc(C2/C(=C(/O)c3ccc(F)cc3)C(=O)C(=O)N2CCCC(=O)O)ccc1O (stereo not drawn) 0.97 fold
